The experiment in a line: cytotoxicity in mouse C2C12 myoblasts – cell-based, CellTiter-Glo ATP luminescence, 8/24/48 h, dry powder, cytotoxicity control for HRAS target identification, dose response (AID 720603). For orientation: In ATP-based viability assays light output follows the ATP content of the culture.

Molecules are shown by their SMILES. Potency and affinity values are given separately. Records with an inconclusive call do not appear. Where a call stands in place of a potency, no number is given. Calls of active or inactive are those of the source.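 Rule for the calls: active = every test run gave an active call, each with a potency at or below twice the top valid dose; inconclusive = test runs disagree, or curve fits are weak or unclear; inactive = every test run inactive, including wrong-way signal.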

On to `Cc1onc(C(=O)N2CCN(C(c3ccncc3)c3ccncc3)CC2)c1[N+](=O)[O-]`, for which the outcome was inactive.
